# In PubChem BioAssay AID1486 (The Scripps Research Institute Molecular Screening Center, 2009):
# The campaign covered roughly 220,000 compounds. About 2,400 (1.1%) were called active. This is one part of a sample in which actives are shown more often than they occur. Values without a mark were called inactive.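 The calls were made as follows: active = inhibition above a per-campaign cutoff, the mean inhibition of all tested compounds plus 3 SD (cut at about 27% in these data); inactive = the rest.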
# Test: parental Ba/F3 cell viability inhibition, counter-screen for JAK2V617F inhibitor project, murine pro-B, CellTiter-Glo luminescence (AID 1486);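 also: 0% = DMSO wells and 100% = JAK Inhibitor I control wells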
# Conditions: CellTiter-Glo ATP luminescence, at 5.6 µM, stronger effect = higher value
row,SMILES,inhibition
1,COc1ccc(C(=O)NN(C)c2nc(-c3ccccc3)cc(C)c2S(C)(=O)=O)cc1,6.2%
2,Cc1cc(Nc2ccc(Cl)cc2)nc(N2CCOCC2)n1,-1.08%
3,S=c1[nH]nc(-c2ccccc2)n1/N=C/c1c[nH]c2ccccc12,0.81%
4,CC(=O)NCc1ccc(S(=O)(=O)NC2CCN(Cc3ccccc3)CC2)cc1,-3.37%
5,Cc1cc(C(=O)CSc2nc(N)cc(=O)[nH]2)c(C)n1Cc1ccco1,33.8% (active)
6,C=CCNc1scc(-c2ccccc2)[n+]1CC=C,1.05%
7,COc1ccc(-c2csc(-c3cccs3)n2)cc1OC,6.08%
8,CN(C)S(=O)(=O)c1ccc(C(=O)NCC(C)(C)N2CCOCC2)cc1,0.19%
9,C=CCNC(=S)NNC(=O)c1cc(Cl)ccc1OC,2.83%
10,Cc1ncoc1C(=O)N1CCCC(C(=O)c2ccc3c4c(cccc24)CC3)C1 (stereo not given),5.56%
11,COc1ccccc1C1C(C#N)=C(N)Oc2c1c(-c1ccccc1)nn2-c1ccccc1 (stereo not given),4.31%
12,CCCN(CCC)CC(O)COc1ccccc1C(=O)Nc1ccccc1 (stereo not given),1.95%
13,COc1ccc(-n2cc(CNC3CCOCC3)c(-c3cccc(F)c3)n2)cc1,5.7%
14,Cc1ccc(/C=C/C(=O)O)cc1S(=O)(=O)N1CCC(Cc2ccccc2)CC1,-3.54%
15,CSc1nc(N(C)NC(=O)c2cccc(C)c2)c2ccccc2n1,90.9% (active)
16,Cc1cc(Cl)ccc1C(=O)C1CCCN(C(=O)CCN2CCCO2)C1 (stereo not given),0.61%
17,COc1cc(/C=C2/C(=O)ON=C2C)ccc1OCc1cccc(F)c1,59.9% (active)
18,CC1CCCCN1S(=O)(=O)c1ccc(C(=O)Nc2nnc(-c3cccs3)o2)cc1 (stereo not given),34.1% (active)
19,c1ccc(Cc2cc[n+](Cc3ccccc3)cc2)cc1,71.7% (active)
20,CCN(CC)CCCN=Cc1c(O)n(-c2ccc(C)cc2)c(=O)c2ccccc12,1.41%
21,COC(=O)c1ccc(NC(=S)Nc2cccc(C)n2)cc1,-3.59%
22,CCOc1ccccc1Oc1cn[nH]c1-c1ccc(OC)cc1O,94.7% (active)

row,SMILES,inhibition
1,Nc1ccc(N=Nc2ccccc2Cl)c(N)n1,-6.75%
2,C[n+]1ccc(/C=C/c2c[nH]c3ccccc23)cc1,75.7% (active)
3,NC1=NC2(CCCCC2)N(c2ccc(F)cc2F)C(N)=N1,5.17%
4,O=C(Nc1ccc(Cl)cc1)N1CCc2[nH]c3ccccc3c2C1,4.99%
5,CCOC(=O)C1CCN(C(=O)/C=C/c2cc(OC)c(OC)c(OC)c2)CC1,2%
6,C=CCNC(=S)N/N=C/c1ccc(C)s1,-10.6%
7,COc1ccc(OCC(=O)NNC(=O)c2cccc(C)c2)cc1,1.18%
8,Cc1nnc(CN(C)Cc2cn[nH]c2-c2ccc(-c3ccccc3)cc2)o1,3.87%
9,Cc1c(/C=N\NC(=O)c2cc3ccccc3o2)c2ccccc2n1C,41.3% (active)
10,CCOC(=O)CN1C(=O)N[C@@H](c2ccc(Br)cc2)C(C(C)=O)=C1C,3.53%
11,COc1ccc(NS(=O)(=O)c2ccc(NC(C)=O)cc2)cc1OC,36.4% (active)
12,COCCCNC(=O)Cn1cc(/C=C(\C#N)C(=O)N2CCN(c3ccccc3)CC2)c2ccccc21,2.71%
13,CC(C)C(C)(C#N)NC(=O)CSc1nncn1-c1ccccc1 (stereo not given),6.72%
14,CC(=O)Nc1nc(N(C)C)nc(N(C)C)n1,2.27%
15,CSCCNCc1cn(-c2ccc(F)cc2F)nc1-c1ccccc1C,5.07%
16,O=C(COc1ccccc1F)NNC(=O)c1ccc(N2CCCCC2)c([N+](=O)[O-])c1,2.6%
17,COc1ccc(OCCC(=O)c2ccc(OC)cc2)cc1,-3.65%
18,CC(C)CCN1CCN(Cc2cn[nH]c2C2CCCCC2)CC1CCO (stereo not given),5.24%
19,COc1ccc(NS(=O)(=O)c2ccc(Oc3c(C#N)cccc3C#N)cc2)cc1,42% (active)
20,CC(C)NC(=S)N1CCN(C(c2ccccc2)c2ccccc2)CC1,5.27%
21,COc1ccc(Br)cc1CN(C)CC(=O)Nc1cc([N+](=O)[O-])ccc1OC,-2.62%
22,CN(C)CCCNC(=O)/C=C/c1ccc(OCc2c(F)cccc2Cl)cc1,7.63%

row,SMILES,inhibition
1,CCOC(=O)c1c(-c2ccc(C)cc2)csc1/N=C(\C)C1=C(O)c2ccccc2C1=O,-0.41%
2,S=c1ccc2ccccc2[nH]1,2.2%
3,O=C(/C=C/c1ccc(OCc2c(F)cccc2Cl)cc1)N1CCOCC1,67.9% (active)
4,CC(C)(C)c1nnc(NC(=O)C2c3ccccc3Oc3ccccc32)s1,0.88%
5,CN(C(=O)COc1ncnc2c1cnn2-c1ccccc1)C1CCCCC1,-1.06%
6,COc1cc(/C=C2/C(=O)ON=C2C)ccc1OCc1ccccc1F,5.96%
7,COc1cc(OC)cc(C(=O)NC2CCN(C(=O)N3c4ccccc4Sc4ccccc43)CC2)c1,6.78%
8,COc1cccc(-n2c(SCC(=O)c3c[nH]c4ccccc34)nc3ccccc3c2=O)c1,3.88%
9,CCOC(=O)c1cc(-c2nnc(-c3cc(OC)c(OC)c(OC)c3)o2)c(C)nc1C,3.72%
10,CNc1nnc(-c2ccco2)s1,-0.97%
11,CCCOn1c(-n2nc(C)cc2C)nc2ccccc2c1=O,34% (active)
12,CC1(C)CC(CNCCC(c2ccc(F)cc2)c2ccco2)CCO1 (stereo not given),4.73%
13,CN(C)c1cc[n+](Cc2ccccc2)cc1,66.3% (active)
14,Cc1ccc(Nc2c3c(nc4ccccc24)CCC3)cc1,-1.93%
15,COc1ccc(Cl)cc1NC(=O)NC(C)C(C)(C)C (stereo not given),2.98%
16,COc1ccc(Cn2c(=O)cc(C)[nH]c2=S)cc1,9.89%
17,O=C(N/N=C/c1coc2ccccc2c1=O)c1cc2ccccc2o1,4.3%
18,O=C(c1cccnc1)N(c1cc2sc(=O)oc2c2ccccc12)S(=O)(=O)c1ccccc1,12.4%
19,O=c1oc(-c2ccccc2NS(=O)(=O)c2ccc(Cl)cc2)nc2ccccc12,2.45%
20,O=C(COC(=O)CCc1nc2ccccc2c(=O)[nH]1)Nc1ccc(N2CCOCC2)cc1,-2.42%
21,CCOC(=O)N1CCN(C(=O)C2CCN(c3ncnc4c3sc3cccc(F)c34)CC2)CC1,40.6% (active)
22,CN(Cc1ccccc1)C(=O)CCc1ccccc1,1.56%

row,SMILES,inhibition
1,O=C(Nc1cccc(F)c1)c1ccc(S(=O)(=O)N2CCCC2)cc1,7.79%
2,O=C(O)c1ccn(COc2ccc(Br)cc2)n1,6.73%
3,COC(=O)c1ccc(CN2CCN(CCCc3ccccc3)C(CCO)C2)cc1 (stereo not given),4.68%
4,CNC(=O)Nc1cc(C(C)(C)C)no1,54.8% (active)
5,CCOC(=O)C1=C(N)N2C(=O)C(C)SC2=C(C(=O)OCC)C1c1cc(OC)c(OC)c(OC)c1 (stereo not given),66% (active)
6,CCn1c(SCC(=O)Nc2ccc(C)cc2)nc2nc3c(cc2c1=O)CCCC3,1.35%
7,CC(=O)c1cc(-c2ccccc2)n(CCC(=O)NC2CCCCCC2)c1C,1.01%
8,Cc1ccc(-c2nn(-c3ccccc3)cc2CN(Cc2ccccc2)C(=O)CCC(=O)O)o1,6.11%
9,Cc1c(Cl)c([N+](=O)[O-])nn1CC(=O)NCC1CCCO1 (stereo not given),-0.44%
10,CCOC(=O)/C(=N\Nc1ccccc1[N+](=O)[O-])c1csc(Nc2ccccc2)n1,12%
11,C=C(C)Cn1c(SCC(=O)NCc2ccco2)nc2sc3c(c2c1=O)CCC3,1.93%
12,COCC(C)n1c(C)cc(C(=O)COc2ccc(C)nc2[N+](=O)[O-])c1C (stereo not given),3.84%
13,CN(C)/C(CN1CCCCC1)=C1\N=C(c2ccccc2)OC1=O,7.38%
14,Oc1ccc2ccccc2c1C=Nc1ccccc1,3.24%
15,CCCn1c(SCC(=O)Nc2ccc(C)c(S(=O)(=O)N3CCOCC3)c2)n[nH]c1=O,4.59%
16,O=c1[nH]c2cccnc2n(CCNc2ncc(C(F)(F)F)cc2Cl)c1=O,3.7%
17,Cc1ccccc1NC(=O)CN1C(=O)N/C(=C\c2cccn2-c2cccc(C(=O)O)c2)C1=O,7.07%
18,CCOc1ccc(-c2n[nH]c(C)c2-c2ccccn2)c(O)c1,5.9%
19,O=c1[nH]cnc2c1c(-c1ccccc1)cn2-c1ccc(F)cc1,5.71%
